# Test results taken from publication PMC7862700, “An all-to-all approach to the identification of sequence-specific readers for epigenetic DNA modifications on cytosine”.
# Biological target: T1, ERF (Homo sapiens, UniProt P50548 1-548)
# T1 sequence: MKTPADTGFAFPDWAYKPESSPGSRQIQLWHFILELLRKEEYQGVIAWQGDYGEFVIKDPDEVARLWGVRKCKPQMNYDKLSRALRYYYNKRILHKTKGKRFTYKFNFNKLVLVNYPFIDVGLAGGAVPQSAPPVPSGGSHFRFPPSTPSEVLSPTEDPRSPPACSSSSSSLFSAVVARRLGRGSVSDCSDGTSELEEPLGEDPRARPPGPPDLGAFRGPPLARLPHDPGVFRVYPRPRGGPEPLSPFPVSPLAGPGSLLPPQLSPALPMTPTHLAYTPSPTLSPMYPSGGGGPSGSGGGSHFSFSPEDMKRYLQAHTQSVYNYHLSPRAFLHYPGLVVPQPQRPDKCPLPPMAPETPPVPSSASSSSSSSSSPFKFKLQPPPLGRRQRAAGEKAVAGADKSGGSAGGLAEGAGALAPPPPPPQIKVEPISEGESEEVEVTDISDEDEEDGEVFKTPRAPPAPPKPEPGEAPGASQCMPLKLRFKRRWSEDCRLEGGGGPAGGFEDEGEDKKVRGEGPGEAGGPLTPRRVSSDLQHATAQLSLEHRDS
# Assay: DAPPL (digital affinity profiling via proximity ligation, sequencing); 10 mM Tris-HCl pH 7.5, 50 mM NaCl, 1 mM DTT, 4% glycerol, room temperature, 30 min; GST-TFs on glutathione beads, 16-mer random dsDNA library, 0.1% formaldehyde crosslink after washing; high values mean tight binding
# Conditions: protein: recombinant; tags: N-terminal GST; dsDNA, one strand shown
# Method in brief: (§1)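 Binding signal is each hexamer's read frequency for a factor divided by its frequency in the tag-only sample. The factors were GST-fused human transcription factors from yeast, captured on glutathione beads, DNA-barcoded and pooled with that sample. Pools were incubated with 200 nmole of a random double-stranded 16-mer DNA library in Tris/NaCl/DTT/glycerol buffer at room temperature for 30 min, then washed, crosslinked with 0.1% formaldehyde, proximity-ligated with BsaI/T4 ligase (1 h, 37 °C), PCR-amplified and sequenced on an Illumina NextSeq500.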
row,Sequence,binding signal
1,GTCACA,"1.11 fold enrichment (6-mer frequency, TF over GST control)"
2,ATGGGT,"1.36 fold enrichment (6-mer frequency, TF over GST control)"
3,GTTTGA,"1.23 fold enrichment (6-mer frequency, TF over GST control)"
4,ATTGGG,"1.31 fold enrichment (6-mer frequency, TF over GST control)"
5,CGTCCC,"1.35 fold enrichment (6-mer frequency, TF over GST control)"
6,GCTCTG,"1.03 fold enrichment (6-mer frequency, TF over GST control)"
7,TTCCCT,"1.58 fold enrichment (6-mer frequency, TF over GST control)"
8,CCGGCC,"1.06 fold enrichment (6-mer frequency, TF over GST control)"
9,TTCTTG,"1.56 fold enrichment (6-mer frequency, TF over GST control)"
10,TGTTTG,"1.4 fold enrichment (6-mer frequency, TF over GST control)"
11,ATTGCC,"1.15 fold enrichment (6-mer frequency, TF over GST control)"
12,ACGCCC,"1.24 fold enrichment (6-mer frequency, TF over GST control)"
13,CACTCC,"1.15 fold enrichment (6-mer frequency, TF over GST control)"
14,AAAAAA,"1.35 fold enrichment (6-mer frequency, TF over GST control)"
15,CAGGAA,"1.42 fold enrichment (6-mer frequency, TF over GST control)"
16,GCCCGC,"1.11 fold enrichment (6-mer frequency, TF over GST control)"
17,TACGTC,"1.08 fold enrichment (6-mer frequency, TF over GST control)"
18,TAATCC,"1.12 fold enrichment (6-mer frequency, TF over GST control)"
19,GCGGAA,"1.19 fold enrichment (6-mer frequency, TF over GST control)"
20,TGATGT,"1.16 fold enrichment (6-mer frequency, TF over GST control)"

row,Sequence,binding signal
1,CCGACA,"1.22 fold enrichment (6-mer frequency, TF over GST control)"
2,CGGAAG,"2.46 fold enrichment (6-mer frequency, TF over GST control)"
3,TTTAAT,"1.33 fold enrichment (6-mer frequency, TF over GST control)"
4,GGAACA,"1.01 fold enrichment (6-mer frequency, TF over GST control)"
5,TGATAT,"1.02 fold enrichment (6-mer frequency, TF over GST control)"
6,CTTGTC,"1.44 fold enrichment (6-mer frequency, TF over GST control)"
7,ATACGC,"1.18 fold enrichment (6-mer frequency, TF over GST control)"
8,TGACGA,"1.14 fold enrichment (6-mer frequency, TF over GST control)"
9,CCGCAA,"1.19 fold enrichment (6-mer frequency, TF over GST control)"
10,ACCCCC,"1.08 fold enrichment (6-mer frequency, TF over GST control)"
11,TCAAAT,"1.01 fold enrichment (6-mer frequency, TF over GST control)"
12,GATTTG,"1.12 fold enrichment (6-mer frequency, TF over GST control)"
13,CGTCAC,"1.15 fold enrichment (6-mer frequency, TF over GST control)"
14,TTCGAG,"1.23 fold enrichment (6-mer frequency, TF over GST control)"
15,GGTTTC,"1.49 fold enrichment (6-mer frequency, TF over GST control)"
16,ACTGCG,"1.26 fold enrichment (6-mer frequency, TF over GST control)"
17,ACTGAC,"1.18 fold enrichment (6-mer frequency, TF over GST control)"
18,AAGTTG,"1.08 fold enrichment (6-mer frequency, TF over GST control)"
19,CGCACT,"1.21 fold enrichment (6-mer frequency, TF over GST control)"
20,ACATCG,"1.11 fold enrichment (6-mer frequency, TF over GST control)"

# Biological target: T2, ETV3L (Homo sapiens, UniProt Q6ZN32 1-361)
# T2 sequence: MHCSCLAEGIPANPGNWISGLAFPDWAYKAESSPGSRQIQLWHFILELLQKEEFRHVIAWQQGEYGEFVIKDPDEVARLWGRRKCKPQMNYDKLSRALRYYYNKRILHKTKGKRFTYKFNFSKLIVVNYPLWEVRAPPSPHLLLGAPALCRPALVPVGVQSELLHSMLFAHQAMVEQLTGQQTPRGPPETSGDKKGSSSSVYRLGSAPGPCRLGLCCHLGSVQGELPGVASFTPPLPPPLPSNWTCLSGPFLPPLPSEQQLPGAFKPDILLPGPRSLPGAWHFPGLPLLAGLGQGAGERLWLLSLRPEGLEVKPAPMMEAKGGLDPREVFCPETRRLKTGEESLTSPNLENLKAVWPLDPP
# Assay: as above
# Conditions: protein: recombinant; tags: N-terminal GST; dsDNA, one strand shown
# Method in brief: as §1
row,Sequence,binding signal
1,GTCACA,"1.08 fold enrichment (6-mer frequency, TF over GST control)"
2,ATGGGT,"1.27 fold enrichment (6-mer frequency, TF over GST control)"
3,GTTTGA,"1.11 fold enrichment (6-mer frequency, TF over GST control)"
4,ATTGGG,"1.15 fold enrichment (6-mer frequency, TF over GST control)"
5,CGTCCC,"1.3 fold enrichment (6-mer frequency, TF over GST control)"
6,GCTCTG,"1.23 fold enrichment (6-mer frequency, TF over GST control)"
7,TTCCCT,"1.69 fold enrichment (6-mer frequency, TF over GST control)"
8,CCGGCC,"1.19 fold enrichment (6-mer frequency, TF over GST control)"
9,TTCTTG,"1.56 fold enrichment (6-mer frequency, TF over GST control)"
10,TGTTTG,"1.35 fold enrichment (6-mer frequency, TF over GST control)"
11,ATTGCC,"1.34 fold enrichment (6-mer frequency, TF over GST control)"
12,ACGCCC,"1.17 fold enrichment (6-mer frequency, TF over GST control)"
13,CACTCC,"1.33 fold enrichment (6-mer frequency, TF over GST control)"
14,AAAAAA,"1.28 fold enrichment (6-mer frequency, TF over GST control)"
15,CAGGAA,"1.53 fold enrichment (6-mer frequency, TF over GST control)"
16,GCCCGC,"1.09 fold enrichment (6-mer frequency, TF over GST control)"
17,TACGTC,"1.27 fold enrichment (6-mer frequency, TF over GST control)"
18,TAATCC,"1.21 fold enrichment (6-mer frequency, TF over GST control)"
19,GCGGAA,"1.29 fold enrichment (6-mer frequency, TF over GST control)"
20,TGATGT,"1.21 fold enrichment (6-mer frequency, TF over GST control)"
